From PubChem BioAssay (NCATS)
Records with an inconclusive call do not appear. Where a call stands in place of a potency, no number is given. Calls of active or inactive are those of the source. Calls come from the whole dose curve; as a rule, active = well fitted activation curve with a large enough effect in the repeat runs; inconclusive = weak or mixed curves; inactive = flat fitted curve, though single readings scatter.

experiment: qHTS assay for small molecule agonists of the antioxidant response element (ARE) signaling pathway measured by Nrf2-dependant transcriptional activity (AID 720636); settings: ARE-luc HepG2, Nrf2 luciferase reporter, 16 h; series mostly up to 92.4 µM
Source text: National Center for Advancing Translational Sciences [NCATS] NIH Chemical Genomics Center [NCGC] U.S. Environmental Protection Agency [EPA] National Institutes of Environmental Health Sciences [NIEHS] National Toxicology Program [NTP] Assay Overview: The antioxidant response element (ARE) signaling pathway plays an important role in the cellular anti-oxidant defense. Exposure to stressors which are exogenous like ionizing radiations, chemicals, U-V light, and endogenous like cell signaling, metabolic processes or inflammation, reactive oxygen species (ROS), can induce oxidative stress in the cells. Oxidative stress has been implicated in the pathogenesis of a variety of diseases ranging from cancer to neurodegeneration. ARE-luc HepG2 cell line (Simmons et al., Current Chemical Genomics, 5:1-12, 2011) has been used for identifying the chemicals that induce oxidative stress. The cell line has an Nrf2-responsive luciferase reporter gene that has been engineered to measure Nrf2-dependant transcriptional activity.
Assay Protocol Summary: For measuring ARE induction; 2,000 ARE-luc HepG2 cells in 5 uL of assay medium containing 1% dialyzed FBS per well were dispensed into white wall/solid bottom 1536-well plates using a Flying Reagent Dispenser (FRD) (Aurora Discovery). The assay plates were incubated for 6 hr at 37 C to allow cell attachment to the well bottom, followed by the transfer of 23 nL compound or DMSO vehicle by a pin tool (Kalypsys). The plates were incubated for 16 hr at 37 C and 5% CO2, followed by the addition of 5 uL of ONE-GloTM luciferase reagent (Promega) into each well using FRD. After 30 min room temperature incubation, plates were read on a ViewLux plate reader (PerkinElmer).

SMILES | Potency
Oc1cc(Cl)ccc1Cl | inactive
Oc1cc(Cl)c(Cl)c(Cl)c1 | inactive
Clc1cc(Cl)c(Cl)c(Cl)c1 | inactive
Clc1ccc(C(Cl)(Cl)Cl)c(Cl)c1 | inactive
NNC(N)=S | inactive
BrC(Br)Br | inactive
BrCC(Br)(Br)Br | inactive
CCCC[N+](=O)[O-] | inactive
C(CCOCC1CO1)COCC1CO1 (stereo not given) | inactive
C=CCc1cc(OC)c2c(c1)OCO2 | inactive
CC(Cl)(Cl)Cl | inactive
CCOP(=S)(OCC)SCCSCC | inactive
CCCCCCCCCCCOC(=O)c1ccccc1C(=O)OCCCCCCCCCCC | inactive
O=[N+]([O-])c1ccccc1-c1ccccc1 | inactive
CCCCC(=O)Cl | inactive
CCC[N+](=O)[O-] | inactive
O=[N+]([O-])c1cccc(O)c1 | inactive
CC(C)(COCC1CO1)COCC1CO1 (stereo not given) | inactive
CCOC(=O)CBr | inactive
CN1CSC(=S)N(C)C1 | inactive

SMILES | Potency
CCSC(=O)N1CCCCCC1 | inactive
Oc1c(Cl)cccc1Cl | inactive
CCOP(=O)(OCC)OCC | inactive
Nc1ncc([N+](=O)[O-])s1 | inactive
Clc1ccc(C(c2ccccc2Cl)C(Cl)(Cl)Cl)cc1 (stereo not given) | inactive
CN=C=O | inactive
CC(C)OC(=O)Cc1ccccc1 | inactive
Nc1ccc(-c2ccc(N)cc2)cc1 | inactive
CN(C)N=O | inactive
N#CCc1ccccc1 | inactive
CN(C)c1ccccc1 | inactive
N#C/C(N)=C(/N)C#N | inactive
Nc1ccc(Oc2ccc(N)cc2)cc1 | inactive
Cc1ccc(N)cc1Cl | inactive
C=C(Cl)CSC(=S)N(CC)CC | inactive
C=CC(=O)OCC(C)C | inactive
Nc1ccc2ccccc2c1 | inactive
Cc1ccc(N)c(C)c1 | inactive
c1ccc(OCC2CO2)cc1 (stereo not given) | inactive
O=Cc1ccc2c(c1)OCO2 | inactive
